The source of these data is PubChem BioAssay (NCI).

Structures are written as SMILES. Compounds without any hit were thinned out: in the full panel of roughly 83,000, 20% have a hit.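 Step 1: grow cells in 96-well plates. Step 2: add test compound at a single concentration. Step 3: incubate 48 h. Step 4: record percent growth.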 Active and inactive are the calls of the source.

The test system of this test is KM12 colon. The test can be described thus: NCI-60 one-dose screen, 48 h (100 = growth as untreated, 0 = no growth, -100 = all killed). Particulars: 10 µM unless noted. The protocol: Growth inhibition of the KM12 human tumor cell line is measured as a screen for anti-cancer activity. Cells are grown in 96 well plates and exposed to the test compound for 48 hours. Compounds are tested at a single concentration, which is 10^-5 M for most compounds. The reported endpoint is percent growth (GI% or GIPRCNT), where numbers from 0 - 100% represent growth inhibition, and numbers from -100% - 0 represent cell death. For example, a value of 40 represents 60% growth inhibition. A value of 0 means no net growth occurred over the course of the experiment. A value of -40 indicates 40% of cells at the beginning of the experiment died by the end of the experiment. A value of -100 means all cells are dead at the end of the experiment.
NCI-60 Human Tumor Cell Lines Screen was performed using the standard one-dose NCI protocol, which is described in more detail at https://dtp.cancer.gov/discovery_development/nci-60/default.htm.
Compounds with GIPRCNT values below 10 were considered active. Activity score was based on GIPRCNT using the following formula: […]
Score is 0 for GIPRCNT values of 100 or above, 50 for GIPRCNT values of 0, and 100 for GIPRCNT values of -100.
In the case of `CN=C(NC)N/N=C(C)\C=N\NC(=NC)NC`, the growth is 104% (inactive).

As for `CCC1=C(c2ccc(OC)cc2)C(C)(C)Oc2c1ccc(O)c2CN1CCCC1`, the growth is -9.53% (active). Turning to `O=[P@@]1(c2ccccc2)O[C@H](COCc2ccccc2)[C@@H](OCc2ccccc2)[C@H](OCc2ccccc2)[C@H]1NCc1ccccc1`, the growth is 15.3% (inactive). As to `CC1=C(C(=O)Nc2ccccc2)C(c2ccc3c(c2)OCCO3)NC(=O)N1` (stereo not given), the growth is 100% (inactive). In the case of `COc1cc2c(cc1OCCCCCn1c(-c3ccc(OCc4ccccc4)cc3)nc3cc(N4CCOCC4)ccc31)N=C[C@@H]1CCCN1C2=O` it was -26.7% (active); in that of `Nc1nonc1-c1nc2ccccc2n1CC(=O)Nc1ccc2c(c1)COC2=O`, 64.4% (inactive); in that of `COC(=O)CC1=C(C)/C(=C/c2[nH]c(-c3ccc[nH]3)cc2OC)N=C1C`, 10.2% (inactive).

As to `C=C(C[C@@](O)(C(=O)Oc1ccccc1)C(=O)C1CCCCC1)c1ccccc1`, the growth was 105% (inactive). With `CCN(CC)CCOc1ccccc1-n1c(C)ccc1-c1ccccc1`, the growth is 50.6% (inactive). In the case of `CN(C)CCCN1c2nc3ccccc3cc2Sc2cc3ccccc3nc21` it was -72.4% (active); in that of `Cc1nn(-c2ccccc2)c2nc3c(nc12)C(=O)CCC3`, 87.1% (inactive). Consider `O=C(Nc1ccc(Oc2ccc(NC(=O)Nc3ccc([N+](=O)[O-])cc3)cc2)cc1)Nc1ccc([N+](=O)[O-])cc1`, for which the growth is -5.89% (active). In the case of `COc1cccc2c1C(=O)c1c(O)c3c(c(O)c1C2=O)C[C@@](O)(/C(C)=N/NC(=O)c1cccc([N+](=O)[O-])c1)C[C@@H]3OC1CC(N)C(O)C(C)O1` (stereo not given in full) it was -39.2% (active); in that of `CCN(CC)CCNc1ccc(Cl)cc1Cl`, 110% (inactive). As for `C=C(C)[C@@H]1C/C=C(/C=O)CC[C@@H]2O[C@@]2(C)CC/C=C(\C)CC1`, the figure is 122% (inactive); as for `c1cnc2n[nH]c(Nc3ncnc4c3sc3ncccc34)c2c1`, 103% (inactive); as for `O=C(Nc1cccc([N+](=O)[O-])c1)c1cccc(C(=O)Nc2cccc([N+](=O)[O-])c2)c1`, 87.6% (inactive). In the case of `Cc1ccsc1/C=C/C1=NCCCN1C` it was 114% (inactive); in that of `O=c1ccn(C2CCCO2)c(=O)[nH]1` (stereo not given), 108% (inactive). As for `COc1ccc(C(=O)/C=C/c2c(Cl)nc3c(c(C)nn3-c3ccccc3)c2-c2ccc(Br)cc2)cc1`, the growth was 109% (inactive).

For `Nc1ccc(C2=Nc3cccc4cccc(c34)S2)cc1`, the growth is 76.5% (inactive). In the case of `COc1ccc2[nH]cc(/C=C3/C(=O)Nc4ccc(F)cc43)c2c1` it was 27% (inactive); in that of `Cc1ccc2c(c1)C(=O)/C(=C/c1ncc([N+](=O)[O-])n1C)O2`, -48.4% (active); in that of `COc1ccc(-c2cn(-c3ccccc3)c(-c3ccccc3)n2)cc1OC`, -3.88% (active). In the case of `COc1cc(C2=NN(C(C)=O)C(c3ccc(OC(C)=O)cc3OC(C)=O)O2)c(OC(C)=O)c2ccccc12` (stereo not given) it was 22.3% (inactive); in that of `CC(=O)Oc1c(C)c(OC(C)=O)c2c(c1C(C)=O)OC1CC(=O)C(C(C)=O)=C(O)C21C` (stereo not given), 105% (inactive); in that of `COc1ccc(C2=NN(C(=O)c3cc(OC)c(OC)c(OC)c3)C(c3ccc(C#N)cc3)C2)cc1OC` (stereo not given), 15.1% (inactive). Regarding `O=C(CSCC(=O)N/N=C/c1ccccc1O)N/N=C\c1ccccc1O`, the growth was 37.3% (inactive). For the compound `C[N+]1(CCC[N+]2(C)C[C@@H]3[C@H](C2)[C@@H]2C=C[C@H]3C2)CCOCC1` (stereo not given in full), the growth was 108% (inactive). As for `CCCCn1c(Cc2ccc(Cl)cc2)nc2cc(OC)c(OC)cc2c1=O`, the figure is 76.1% (inactive); as for `S=c1[nH]nc2sc3ccccc3n12`, 115% (inactive). On to `O=C(CN1CCCCC1)Sc1nnc2sc3ccccc3n12`, for which the growth was 104% (inactive). In the case of `O=C(OC[C@H]1O[C@H](OC(=O)c2cc(O)c(O)c(OC(=O)c3cc(O)c(O)c(O)c3)c2)[C@H](OC(=O)c2cc(O)c(O)c(OC(=O)c3cc(O)c(O)c(O)c3)c2)[C@@H](OC(=O)c2cc(O)c(O)c(OC(=O)c3cc(O)c(O)c(O)c3)c2)[C@@H]1OC(=O)c1cc(O)c(O)c(OC(=O)c2cc(O)c(O)c(O)c2)c1)c1cc(O)c(O)c(OC(=O)c2cc(O)c(O)c(O)c2)c1` it was 21.8% (inactive). Regarding `c1ccc(Nc2nnc(-c3cc(-c4cccnc4)n(-c4ccccc4)n3)s2)cc1`, the growth is 60.3% (inactive). For the compound `CCOc1cccc(C2CC(=O)Nc3cc4c(cc32)OCO4)c1` (stereo not given), the growth was 72.3% (inactive). Take `CCc1[nH]nc(-c2ccc(OC)cc2)c1-c1ccccc1OCCN(CC)CC`: the growth is 106% (inactive). As for `CCCCC1Nc2nc(SC)n(C)c(=O)c2CN(Cc2ccccc2)C1=O` (stereo not given), the figure is 105% (inactive). As for `C=C(C)[C@H]1CC/C(C)=C/CC[C@]2(C)O[C@H]2CC/C(C=O)=C\C1O` (stereo not given in full), the figure is 114% (inactive); as for `CC(C)c1ccc(C(=O)Nc2sc3c(CN(C)C)c(O)ccc3c2C(N)=O)cc1`, 6.38% (active). As for `COc1ccc(C(=O)COc2cccc(/C=C3\Oc4ccc5ccccc5c4C3=O)c2)cc1`, the figure is 97.9% (inactive).
